In PubChem BioAssay (NCI):
Several values for one entry are separate records, joined by “and”; a condition that tells them apart may be missing. Identical values can stand only once. Compounds without any hit were thinned out: in the full panel of roughly 83,000, 20% have a hit.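 Results are percent growth after 48 hours of single-concentration exposure. 100 means growth as in untreated cells, lower positive values show inhibition; negative values down to -100 show cell death.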 Activity calls are given as the source filed them.

The compounds below were run on OVCAR-4 ovarian (assay: NCI-60 one-dose screen, 48 h (100 = growth as untreated, 0 = no growth, -100 = all killed)). Conditions: 10 µM.
Description: Growth inhibition of the OVCAR-4 human tumor cell line is measured as a screen for anti-cancer activity. Cells are grown in 96 well plates and exposed to the test compound for 48 hours. Compounds are tested at a single concentration, which is 10^-5 M for most compounds. The reported endpoint is percent growth (GI% or GIPRCNT), where numbers from 0 - 100% represent growth inhibition, and numbers from -100% - 0 represent cell death. For example, a value of 40 represents 60% growth inhibition. A value of 0 means no net growth occurred over the course of the experiment. A value of -40 indicates 40% of cells at the beginning of the experiment died by the end of the experiment. A value of -100 means all cells are dead at the end of the experiment.
NCI-60 Human Tumor Cell Lines Screen was performed using the standard one-dose NCI protocol, which is described in more detail at https://dtp.cancer.gov/discovery_development/nci-60/default.htm.
Compounds with GIPRCNT values below 10 were considered active. Activity score was based on GIPRCNT using the following formula: […]
Score is 0 for GIPRCNT values of 100 or above, 50 for GIPRCNT values of 0, and 100 for GIPRCNT values of -100.

Row | SMILES | growth
1 | CC(=O)/C=C/c1ccc(OCc2ccc(C(C)(C)C)cc2)cc1 | 74% (inactive)

Same assay, conditions: 10 µM unless noted

Row | SMILES | growth
2 | O=C(NNc1ccccc1)c1ccccc1 | 94.5% (inactive) and 64.6% (inactive)
3 | COc1cc2ncnc(Nc3ccc(F)c(Cl)c3)c2cc1OCC(=O)N1CCCCC1 | 71.7% (inactive)
4 | Cc1nc(-n2[nH]c(=O)ccc2=O)sc1N=Nc1ccccc1 | 104% (inactive)
5 | CCN1CCN(CC(=O)Nc2nc3ccc(NCc4ccc(C)cc4)cc3s2)CC1 | 75% (inactive)
6 | Cc1cc(N2CCCCC2)nc(NCc2cc(Nc3ccnc4cc(Cl)ccc34)ccc2F)n1 | -4.79% (active)
7 | Nc1n[nH]c2cccc(C#Cc3cccc(C(=O)Nc4ccc(CN5CCOCC5)c(C(F)(F)F)c4)c3)c12 | 47.2% (inactive)
8 | CCOC(=O)c1nc2c3ccccc3cnn2c1C(=O)c1ccc(OC)cc1 | 89.4% (inactive)
9 | C=CCN1C=CC(=O)[C@H](O[Si](C)(C)C(C)(C)C)[C@@H]1/C=C/c1ccccc1 | -84% [100 µM] (active)
10 | CN1CCCc2cc(/C=C3\SC(=S)N(C(Cc4ccc(O)cc4)C(=O)O)C3=O)ccc21 (stereo not given) | 98.2% (inactive)
11 | COC(=O)/C=C1/SC(N2N=C(c3cccs3)CC2c2ccc(F)cc2)=NC1=O (stereo not given) | 84.8% (inactive)
12 | CN1Cn2c(ccc2C(F)(F)F)C(=O)CS1(=O)=O | 97.4% (inactive)
13 | CCCCCCCCCCCCCCCC[N+](C)(C)CCN(Cc1ccc(OC)cc1)c1ncccn1 | -8.05% (active) and 31.3% (inactive)
14 | O=[N+]([O-])c1ccc2[nH]c3nccc(NCc4cccc(Cl)c4)c3c2c1 | -35% (active)
15 | Cc1ccc(C(=O)N(CCCN)[C@@H](c2nc3cc(Cl)ccc3c(=O)n2Cc2ccccc2)C(C)C)cc1 | 33.3% (inactive)
16 | N=C(N)c1ccc(-c2ccc(-c3ccc(Cl)c(Cl)c3)s2)cc1 | -16.2% (active)
17 | Cc1ccc(NC(=O)c2ccc(CN3CCN(C)CC3)cc2)cc1Nc1nccc(-c2cccnc2)n1 | 100% (inactive) and 93.1% (inactive)
18 | COc1cc(CO)cc2cc3ccccc3nc12 | 107% (inactive)
19 | Cc1ccc2c(c1)C(C)Cc1c(ncnc1-n1cnc3cc(C)ccc31)N2C (stereo not given) | 61.7% (inactive)
20 | Clc1nccc2c(-c3csc(-c4c[nH]c5ccc(Br)cc45)n3)c[nH]c12 | 48.2% (inactive)

Row | SMILES | growth
21 | O=C(CCl)N(O)c1ccc(/C=C/c2ccccc2)cc1 | 103% (inactive) and 94.9% (inactive)
22 | O=C1OCC2=C1C(c1cccc([N+](=O)[O-])c1)c1cc3c(cc1N2CCO)CCC3 (stereo not given) | 40% (inactive)
23 | O=C(CCCCCCCCC(=O)N/N=C\c1ccccc1O)N/N=C\c1ccccc1O | 15.9% (inactive)
24 | COc1ccc(/C=C(\C#N)c2cc3ccccc3[nH]2)cc1 | 62.4% (inactive)
25 | O=C1C(Nc2ccc(Cl)cc2)=C(I)C(=O)c2ncccc21 | -91.4% (active)
26 | COc1c(O)c(O)cc2c3c(oc12)CC(c1ccc2c(c1)OCO2)CC3=O (stereo not given) | 80.5% (inactive)
27 | Clc1ccc2c(c1)N(c1ncnc3ccc(-c4cnc5[nH]ccc5c4)cc13)CC2 | 0.279% (active)
28 | C[C@]12CCc3c(ccc4cc(O)ccc34)[C@@H]1C[C@H](O)[C@@H]2O | 106% (inactive)
29 | COc1ccc(C/C(C)=C(/c2ccc(OCCN3CCCC3)cc2)c2ccc(OC(=O)NCc3ccccc3)cc2)cc1 | 81.6% (inactive)
30 | Nc1ncnc2c1C(c1ccc([N+](=O)[O-])cc1)c1sc3c(F)cccc3c1O2 (stereo not given) | 99.8% (inactive)
31 | COc1ccc(-c2cc(-c3cccnc3)nc3sc4c(Cl)nnnc4c23)cc1OC | 96.5% (inactive)
32 | CCOC(=O)C(=Cc1ccc(C#N)cc1)C(=O)OCC | 53.9% (inactive)
33 | Cc1ccc(NC(=O)c2sc3nc(C)c(C(=O)c4ccccc4)cc3c2N)cc1 | 89.3% (inactive)
34 | Cc1cccc(Cc2cnc(NC(=O)CCCOc3ccc(Cl)cc3)s2)c1 | 31.3% (inactive)
35 | CCOC(=O)c1ccc(Nc2ncnc3c2cnn3-c2cccc(F)c2)cc1 | 99.7% (inactive)
36 | CCOc1ccc(C(=O)Cc2ccccc2)cc1 | 105% (inactive) and 106% (inactive)
37 | O=C1C(=C(O)c2ccccc2)C(=O)c2ccccc21 | 101% (inactive)
38 | CCOC(=O)CCCn1c(-c2ccccc2)cc(-c2ccccc2)c(C#N)c1=O | 94.8% (inactive)
39 | COCCn1cc(-c2csc(-c3cn(C)c4ccc(F)cc34)n2)c2cccnc21 | 47.8% (inactive)

Same assay, conditions: 100 µM

Row | SMILES | growth
40 | CC(=O)/C=C/c1ccc(OCc2ccc(C(C)(C)C)cc2)cc1 | 33.8% (inactive)
